The panel holds about 83,000 compounds, 20% with a hit somewhere; the sample as a whole holds those more often.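 A percent growth of 40 corresponds to 60% growth inhibition; 0 means no net growth; -100 means all cells died. Active threshold: below 10.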 Values without a mark were called inactive.
test system: CCRF-CEM leukemia; experiment: NCI-60 one-dose screen, 48 h (100 = growth as untreated, 0 = no growth, -100 = all killed); details: 10 µM unless noted

Row | SMILES | growth [%]
1 | CCC(C)(C)c1ccc(Nc2ccc(Nc3ccc(C(C)(C)CC)cc3)cc2)cc1 | 87.9
2 | O=C(Nc1ccc(Nc2ccncc2)cc1)c1ccc(Nc2ccnc3ccc([N+](=O)[O-])cc23)cc1 | 63.9
3 | CCCCNC(=O)c1ccc2c(c1)nc(-c1ccccc1)n2C1CCCCC1 | 86.5
4 | Cc1ccc(NC(=O)c2cc3ccccc3cc2O)c(C)c1 | 67.8
5 | CCOC(=O)C(CCN(C)C)c1ccccc1 (stereo unspecified) | 93.2
6 | CC(O)Cc1c[nH]c(=O)[nH]c1=O (stereo unspecified) | 122
7 | COCCn1cc(-c2nc(-c3c[nH]c4ncccc34)cs2)c2ccccc21 | 56.6
8 | CC1SC(c2ccccc2O)N(NC(=O)CCC(=O)c2nc3ncccc3[nH]2)C1=O (stereo unspecified) | 116
9 | COC12C=C/C(=C(/C(=O)OCCSc3ccnn3C)C(=O)CCCCCCCCC3(OC)C=C/C(=C(/C(=O)OCCSc4ccnn4C)C(=O)CCCCCCCC1)O3)O2 | 11.1
10 | COC1C(O)CC(OC2CC(OC3CC(O[C@@H]4C(=O)c5c(cc6cc(OC7CC(OC8CC(O)C(O)C(C)O8)C(O)C(C)O7)c(C)c(O)c6c5O)CC4[C@H](OC)[C@@H](O)C(C)=O)OC(C)C3O)OC(C)C2O)OC1C (stereo partly specified) | 16.6
11 | CNC(=O)c1cc(Oc2ccc3c(c2)sc2nc(-c4ccc(NC(=O)[C@@H](NC(=O)OC)C(C)C)cc4)cn23)ccn1 | 23.5

Reference: PubChem BioAssay (NCI)
